For assay [1], the target named is Rap guanine nucleotide exchange factor 3 (Homo sapiens) (UniProt O95398). Put plainly: Confirmatory qHTS for antagonist of cAMP-regulated guanine nucleotide exchange factor 3 (EPAC1) (AID 1645880).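 Also: plate controls were DMSO only for no effect and full effect of the ATA control for full effect; nearly all actives have a fitted effect of over 55% in size.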 The method in brief:
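Released BODIPY-GDP fluoresces less than Rap1-bound BODIPY-GDP; the signal is followed at 480/540 nm at 5-min intervals over 30 min, after 5 min at room temperature. Reactions contain 100 nM EPAC1, 250 nM RAP1B-BODIPY-GDP and 50 uM GDP; results are normalized to ATA and DMSO.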

Assay [2] shares this target. Put plainly: Confirmatory qHTS for agonist of cAMP-regulated guanine nucleotide exchange factor 3 (EPAC1) (AID 1645881). Also: nearly all actives have a fitted effect of over 75% in size. Also: potency is read from the fitted curve at half-maximal effect.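 As to activation: EPAC1 catalysed release of BODIPY-GDP from Rap1B seen as fluorescence loss; 100% = effect of cAMP agonist control.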
In assay [3] the target is Rap guanine nucleotide exchange factor 4 (Homo sapiens) (UniProt Q8WZA2). The assay can be described thus: Confirmatory qHTS for agonist of cAMP-regulated guanine nucleotide exchange factor 4 (EPAC2) (AID 1645884).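 Also: nucleotide exchange releases bodipy-GDP from Rap1 and this lowers its fluorescence; nearly all actives have a fitted effect of over 65% in size.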 Also: potency is read from the fitted curve at half-maximal effect. As to activation: % is scaled to controls: 0 for no effect and ±100 for the full control effect.
Assay [4] has the same target. Put plainly: Confirmatory qHTS for antagonist of cAMP-regulated guanine nucleotide exchange factor 4 (EPAC2) (AID 1645885). Also: nearly all actives have a fitted effect of over 25% in size. Also: potency is read from the fitted curve at half-maximal effect. As to activity change, negative = inhibition: % is scaled to controls: 0 for no effect and ±100 for the full control effect.
Assay [5] has as its target Rap guanine nucleotide exchange factor 3 (Homo sapiens) (UniProt O95398). Put plainly: Counterscreen qHTS for antagonist of cAMP-regulated guanine nucleotide exchange factor 3 (EPAC1) (AID 1645888). Also: % of control where 0% means no effect. The method in brief:
(§1)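 Rap1B-BODIPY-GDP 250 nM + GDP 50 uM; cpds 7-pt, final 9.74 nM–152 uM (activator mode) or from 7.32 nM upwards (inhibitor mode); RT; FI 480/540 nm at 5 and 30 min, then ± cAMP, reread.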

For assay [6] the target is unchanged. Put plainly: Counterscreen qHTS for agonist of cAMP-regulated guanine nucleotide exchange factor 3 (EPAC1) (AID 1645889). Also: nearly all actives have a fitted effect of over 40% in size. Also: potency is read from the fitted curve at half-maximal effect. As to activation: % of control where 0% means no effect. The method, boiled down:
as §1

Results filed as inconclusive are left out. A number with no mark means an inactive call. The source made the active and inactive calls. Calls follow the shape of the dose curve; as a rule, active = well fitted curve in the direction sought with a large enough effect; inconclusive = small, poorly fitted or top-dose-only effect, or another doubt; inactive = no such curve, though single readings can be large; an effect the other way counts as inactive or inconclusive.

Sequence of Rap guanine nucleotide exchange factor 4 (Homo sapiens) (Q8WZA2 whole entry, looked up): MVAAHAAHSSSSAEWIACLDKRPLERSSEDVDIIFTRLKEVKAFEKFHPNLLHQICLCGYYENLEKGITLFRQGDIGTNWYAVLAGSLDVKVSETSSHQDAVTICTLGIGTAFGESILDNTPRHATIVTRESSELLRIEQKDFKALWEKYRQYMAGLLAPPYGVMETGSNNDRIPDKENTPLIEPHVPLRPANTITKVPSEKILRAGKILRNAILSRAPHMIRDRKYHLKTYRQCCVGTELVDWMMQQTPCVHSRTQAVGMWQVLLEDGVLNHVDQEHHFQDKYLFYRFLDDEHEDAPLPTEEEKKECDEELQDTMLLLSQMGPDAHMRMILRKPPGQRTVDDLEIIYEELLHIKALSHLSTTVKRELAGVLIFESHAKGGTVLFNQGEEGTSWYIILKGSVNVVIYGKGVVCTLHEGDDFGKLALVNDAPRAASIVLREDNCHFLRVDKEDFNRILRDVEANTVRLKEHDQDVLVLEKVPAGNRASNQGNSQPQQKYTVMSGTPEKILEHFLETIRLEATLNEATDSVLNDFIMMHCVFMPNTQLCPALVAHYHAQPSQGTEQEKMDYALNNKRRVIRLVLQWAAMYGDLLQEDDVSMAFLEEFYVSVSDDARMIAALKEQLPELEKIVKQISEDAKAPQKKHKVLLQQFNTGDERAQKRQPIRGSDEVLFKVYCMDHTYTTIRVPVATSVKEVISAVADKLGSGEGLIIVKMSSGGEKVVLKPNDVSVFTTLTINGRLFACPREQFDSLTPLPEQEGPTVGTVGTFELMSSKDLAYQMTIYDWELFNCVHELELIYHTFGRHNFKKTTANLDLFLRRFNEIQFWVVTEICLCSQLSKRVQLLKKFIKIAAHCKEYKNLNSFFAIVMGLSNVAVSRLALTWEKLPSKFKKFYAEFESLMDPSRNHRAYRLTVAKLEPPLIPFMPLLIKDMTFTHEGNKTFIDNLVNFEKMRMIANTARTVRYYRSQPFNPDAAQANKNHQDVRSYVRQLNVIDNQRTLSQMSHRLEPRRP
Sequence of Rap guanine nucleotide exchange factor 3 (Homo sapiens) (O95398 whole entry, looked up): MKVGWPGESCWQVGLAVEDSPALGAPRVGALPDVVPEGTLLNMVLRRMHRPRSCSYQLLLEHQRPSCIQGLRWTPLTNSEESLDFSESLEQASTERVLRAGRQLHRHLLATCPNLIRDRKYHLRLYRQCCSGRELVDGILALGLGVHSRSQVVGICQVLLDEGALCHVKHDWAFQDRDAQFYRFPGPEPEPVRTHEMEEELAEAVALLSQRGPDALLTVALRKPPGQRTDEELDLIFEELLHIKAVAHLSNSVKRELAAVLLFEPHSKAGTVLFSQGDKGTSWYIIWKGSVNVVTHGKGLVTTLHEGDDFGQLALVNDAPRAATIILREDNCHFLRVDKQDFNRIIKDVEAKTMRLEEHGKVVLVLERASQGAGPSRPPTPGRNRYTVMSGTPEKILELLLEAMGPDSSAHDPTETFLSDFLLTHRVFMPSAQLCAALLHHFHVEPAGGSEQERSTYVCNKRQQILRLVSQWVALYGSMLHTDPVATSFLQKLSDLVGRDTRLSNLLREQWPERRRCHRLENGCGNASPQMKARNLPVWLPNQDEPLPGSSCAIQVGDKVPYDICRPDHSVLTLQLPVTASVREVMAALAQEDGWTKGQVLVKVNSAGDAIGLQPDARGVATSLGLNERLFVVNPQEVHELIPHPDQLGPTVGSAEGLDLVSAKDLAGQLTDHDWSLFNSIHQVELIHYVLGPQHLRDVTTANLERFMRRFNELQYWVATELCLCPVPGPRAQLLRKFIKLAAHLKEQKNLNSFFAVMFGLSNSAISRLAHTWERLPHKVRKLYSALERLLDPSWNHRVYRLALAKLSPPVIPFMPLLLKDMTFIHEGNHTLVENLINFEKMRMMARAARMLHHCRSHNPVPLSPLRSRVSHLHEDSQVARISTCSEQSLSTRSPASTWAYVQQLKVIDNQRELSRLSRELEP

Turning to `CC(C)(C)C(=O)NCc1ccc(C(=O)CN2C(=O)NC3(CCCC3)C2=O)s1`, the Potency entry in assay [1], in assay [2], in assay [3], in assay [4], in assay [5] and in assay [6] was “inactive” in each case.
`Cc1ccc(NC(=O)CSc2ncn[nH]2)cc1C`: the Potency entry in assay [1], in assay [2], in assay [3], in assay [4], in assay [5] and in assay [6] was “inactive” throughout.
Turning to `Cc1cc(C)c2nc(C)cc(Nc3ccc(C(=O)NCCO)cc3)c2c1`, the Potency entry in assay [1], in assay [2], in assay [3], in assay [4], in assay [5] and in assay [6] was “inactive” each time.
For the molecule `O=c1c2sccc2nc(SCc2cc(=O)n3cc(Cl)ccc3n2)n1Cc1ccccn1`, the Potency entry in assay [1], in assay [2], in assay [3], in assay [4], in assay [5] and in assay [6] was “inactive” in each case.
Take `COc1ccccc1OCC(=O)Nc1cccc(S(=O)(=O)NC2=NCCCCC2)c1`: the Potency result in assay [1], in assay [2], in assay [3], in assay [4], in assay [5] and in assay [6] was “inactive” each time.
Consider `O=C(Cc1ccccc1)NCC(=O)N1CCC1`, for which the Potency entry in assay [1], in assay [2], in assay [3], in assay [4], in assay [5] and in assay [6] was “inactive” in each case.
On to `CCN(CC)c1ccc2cc(-c3nnc(-c4ccccc4)o3)c(=O)oc2c1`, for which the Potency result in assay [1] and in assay [5] was “inactive” throughout. For the same molecule, the Potency in assay [2] was 15.8 µM (active); in assay [3], 15.8 µM (active); in assay [4], 4.26 µM (active); in assay [6] it was 15.8 µM (active).
As for `CC(C)N(Cc1cn(C)nc1-c1cccc(Cl)c1)Cc1nccn1C`, the Potency result in assay [1], in assay [2] and in assay [4] was “inactive” each time. Besides, the activation was 1.24% [at 17.1 µM, percent relative to cAMP agonist control] in assay [3] and 15% [at 30.8 µM] in assay [6]. Moreover, in assay [5], the activity change, negative = inhibition was -5.68% [at 30.8 µM].
Consider `O=C(COc1ccccc1Cl)Nc1cccc(S(=O)(=O)NC2=NCCCCC2)c1`, for which the Potency entry in assay [1], in assay [2], in assay [3], in assay [4], in assay [5] and in assay [6] was “inactive” throughout.
On to `N#CC1=C(O)C(c2ccccc2)n2c1nc(=O)c1ccccc12` (stereo unspecified), for which the Potency result in assay [1], in assay [2] and in assay [4] was “inactive” in each case. Moreover, the activation was 0.476% [at 17.1 µM, percent relative to cAMP agonist control] in assay [3] and 1.1% [at 30.8 µM] in assay [6]. Also, the activity change, negative = inhibition in assay [5] is 1.23% [at 30.8 µM].
On to `CCOC(=O)C1CCCCN1Cc1cn(C)nc1-c1ccccc1F` (stereo unspecified), for which the Potency result in assay [1], in assay [2], in assay [3], in assay [4], in assay [5] and in assay [6] was “inactive” throughout.
On to `Cc1cc(C(=O)COC(=O)C2COc3ccccc3O2)c(C)n1CC1CCCO1` (stereo unspecified), for which the Potency entry in assay [1], in assay [2], in assay [3], in assay [4], in assay [5] and in assay [6] was “inactive” throughout.
On to `CCCCN1C(=O)C(C(=O)OCc2ccccc2)CC2=C1CCCC2=O` (stereo unspecified), for which the Potency entry in assay [1], in assay [2], in assay [3], in assay [4], in assay [5] and in assay [6] was “inactive” throughout.
With `C=CCSc1nc(-c2ccc(OC)cc2)c(C#N)c(=O)n1CC=C`, the Potency entry in assay [1], in assay [2] and in assay [4] was “inactive” in each case. Also, the activation is 1.63% [at 17.1 µM, percent relative to cAMP agonist control] in assay [3] and -17.1% [at 30.8 µM] in assay [6]. In addition, the activity change, negative = inhibition in assay [5] is -30% [at 30.8 µM].
On to `COc1ncc(-c2c(-c3ccccc3OC)sc3ccccc23)cn1`, for which the Potency result in assay [1], in assay [2] and in assay [4] was “inactive” each time. Besides, the activation in assay [3] is -3.13% [at 17.1 µM, percent relative to cAMP agonist control]; in assay [6], 15.7% [at 30.8 µM]. In addition, the activity change, negative = inhibition in assay [5] was -4.66% [at 30.8 µM].
As to `C=CCN(CC=C)Cc1cc(=O)oc2ccc3ccccc3c12`, the Potency result in assay [1], in assay [2] and in assay [4] was “inactive” throughout. Moreover, the activation in assay [3] was -1.79% [at 17.1 µM, percent relative to cAMP agonist control]; in assay [6], 4.33% [at 30.8 µM]. Besides, in assay [5], the activity change, negative = inhibition was -12.3% [at 30.8 µM].
In the case of `COc1ccc(OC)c([C@@H]2OCCC=C[C@H]2C)c1`, the Potency result in assay [1], in assay [2], in assay [3], in assay [5] and in assay [6] was “inactive” in each case. Further, the Potency in assay [4] was 0.0675 µM (active).
For `COC(=O)c1sc(-c2ccccc2)cc1NC(C)=O`, the Potency entry in assay [1], in assay [2] and in assay [4] was “inactive” in each case. The activation in assay [3] was 3.04% [at 17.1 µM, percent relative to cAMP agonist control]; in assay [6] it was 9.28% [at 30.8 µM]. In assay [5], the activity change, negative = inhibition is 7.63% [at 30.8 µM].
For `COc1cc2cncc(Cc3ccc(Cl)cc3)c2cc1OC`, the Potency entry in assay [1], in assay [2], in assay [3], in assay [4], in assay [5] and in assay [6] was “inactive” in each case.
Turning to `Cc1cn([C@H]2C[C@H](O)[C@@H](CCC(=O)NCc3ccc4c(c3)OCO4)O2)c(=O)[nH]c1=O`, the Potency entry in assay [1], in assay [2], in assay [3], in assay [4], in assay [5] and in assay [6] was “inactive” in each case.
As to `COc1ccccc1Sc1nc(-c2ccccc2)ncc1OC`, the Potency result in assay [1], in assay [2] and in assay [4] was “inactive” in each case. The activation is 11.6% [at 17.1 µM, percent relative to cAMP agonist control] in assay [3] and 18.8% [at 30.8 µM] in assay [6]. The activity change, negative = inhibition in assay [5] was 8.06% [at 30.8 µM].

Source of the values: PubChem BioAssay (NCATS).
